The full list was thinned out, with hits kept by preference.
Dicer inh: inhibitors of Dicer pre-microRNA processing, primary screen, biochemical, cat-ELCCA, chemiluminescence | z-score at 25 µM | Endoribonuclease Dicer (Homo sapiens), Q9UPY3 | cat-ELCCA pre-miR-21 Dicer processing; active compounds read high | actives 6% (n = 47,000); in the data active = z-score above about 3, passing the limit was not always enough;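 also: plate controls were vehicle for no effect and no enzyme for full effect; higher signal means more uncleaved substrate so more Dicer inhibition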
* hit, by the source's call.

SMILES	Dicer inh
COc1ccc(CCNC(=O)c2c(-c3ccccc3Cl)noc2C)cc1OC	-0.11
CC1=C(C(N)=O)C(c2ccc(Cl)cc2)n2nc(-c3ccc(N(C)C)cc3)nc2N1 (centres undefined)	-2.3
N#CC(C#N)C(CC(=O)c1ccccc1)c1ccccc1 (centres undefined)	4.2*
Cc1ccc(S(=O)(=O)N(C(=O)c2cccnc2)c2ccc3oc(=O)sc3c2)cc1	5*
COc1cc(OC)cc(-c2nc3n(n2)C(c2ccc(F)cc2)C2=C(CC(C)(C)CC2=O)N3)c1 (centres undefined)	0.76
COC(=O)c1cnc(SCc2ccc(C(C)(C)C)cc2)nc1N	-0.11
Cc1cccc(NC(=O)c2snnc2C)c1C(=O)O	0.58
NC(=O)Cn1nc2sc3ccccc3n2c(=O)c1=O	-1.3
Cc1cccc(Cc2c(C)nc3nc(C(F)(F)F)[nH]n3c2=O)c1	-1.7
CCCCCCCCC(=O)Nc1nc2c(s1)Cc1ccccc1-2	-1.7
C#CC(O)(c1ccccc1)c1ccccc1	0.09
O=C(NC(=O)c1ccccc1F)NC1CC1	0.03
O=C(COc1ccc(Cl)cc1)NC1CCSC1=O (centres undefined)	0.2
CCCCCCCc1c(O)c2cccc3c2n(c1=O)CCC3	-0.37
CCCOc1ccc(N2C(=O)CC(SCC(N)C(=O)OCC)C2=O)cc1 (centres undefined)	-0.88
O=c1nc(Nc2ccccc2)c2ccccc2[nH]1	1.6
CC(C)N1C(=O)C2ON(c3ccc(Cl)cc3)C(c3ccc(N(C)C)cc3)C2C1=O (centres undefined)	1
Cc1ccc2nc(S/C=C/C(=O)c3cccc(Br)c3)[nH]c2c1	3.5*
COc1ccccc1C1C(C(=O)OCC(C)C)=C(C)NC2=C1C(=O)CC(c1ccccc1)C2 (centres undefined)	5*
Cc1cc(C2(c3ccc(N)c(C)c3)CCCCC2)ccc1N	3.1*
c1ccc(C(CCNc2ncnc3nc[nH]c23)c2ccccc2)cc1	-0.18
CC(C)(C)c1ccc(OCc2nc3ccccc3[nH]2)cc1	-0.35
FC(F)(F)c1cccc(CSC2=NCCCN2)c1	0.46
CCCCn1c(NCc2ccco2)nc2ccccc21	0.34
O=c1[nH]nc(SCCS(=O)(=O)c2ccc(Cl)cc2Cl)n1-c1ccc2c(c1)OCCO2	-3.8
SMILES	Dicer inh
COC(=O)C1=C(C)NC2=C(C(=O)CC(c3ccc(OC)c(OC)c3)C2)C1c1ccccc1OC(C)C (centres undefined)	1.3
Cc1ccc(O)c(C(=O)NNC(=S)Nc2ccccc2C(F)(F)F)c1	5.4
CC(C)(C)NC(=S)N/N=C/c1c(Cl)cccc1Cl	-2
CC(Oc1ccccc1F)C(=O)Nc1nc2ccc(S(C)(=O)=O)cc2s1 (centres undefined)	-0.69
C=C(CC(=O)N1CCOCC1)C(=O)N1CCOCC1	-0.74
O=c1[nH]c2cc3ccccc3cc2nc1-c1ccccc1NCc1ccccc1	0.02
CCOc1ccc2c(c1)C(=O)C(c1cc(=O)c3ccccc3[nH]1)C2=O (centres undefined)	6.1*
CCOC(=O)CSc1nc(-c2ccccc2)cn1-c1ccccc1	0.37
COc1cccc2c(OC(C)=O)coc12	2.3
O=c1c(=O)n2c(nn1CN1CCOCC1)sc1ccccc12	4.3*
O=C(COc1ccccc1SCc1ccc(Cl)cc1)NNC(=O)c1ccccc1Cl	0.64
O=C1CC(c2cccc(O)c2)Nc2ccc3ccccc3c21 (centres undefined)	1.1
C=CCOC(=O)Oc1ccc2c(=O)c(Oc3ccc(CC)cc3)coc2c1	1.3
Cc1ccc(S(=O)(=O)Nc2nc3cc(C)c(C)cc3s2)cc1	-1.5
COC(=O)c1ccsc1NC(=O)c1cccs1	-0.03
CCc1n(CC(O)COc2c(C)cccc2C)c2ccccc2[n+]1C (centres undefined)	0.11
Clc1ccc(Sc2cccc(Cl)c2Cn2cccc2)cc1	-0.1
O=c1c2c(n3nnnc3n1Cc1ccccc1)-c1ccccc1CC21CCCCC1	3.2*
Fc1ccc(NC(=S)Nc2ccccc2)cc1	-0.31
N#Cc1cn(C2CCN(Cc3ccccc3)CC2)c(=O)[nH]c1=O	-1.2
COc1ccc(S(=O)(=O)N2CC=C(c3ccccc3)CC2)c(OC)c1	-0.66
O=C(CC1(O)C(=O)N(CCc2ccccc2)c2ccc(Br)cc21)c1ccc2c(c1)OCO2 (centres undefined)	4.1*
Cc1c(S(=O)(=O)c2ccc(Cl)cc2)csc1S(=O)(=O)N/N=C/c1c(Cl)cccc1Cl	-3
Cc1sc2nc(C)n(/N=C/c3cccs3)c(=O)c2c1C	1.9
CC(C)c1ccc(S(=O)(=O)N(C(=O)c2ccncc2)c2ccc3oc(=O)sc3c2)cc1	0.05
SMILES	Dicer inh
O=C(CSc1nncn1-c1ccc(OCc2ccccc2)cc1)Nc1ccccc1	-1.2
Cc1cccc(C)c1OCCn1cncn1	3.3*
CC(=O)c1cc(Cl)cc(Cl)c1OC(=O)c1cccc(C(F)(F)F)c1	-0.62
CC(=O)Oc1ccc(C2C(C(=O)OC(C)C)=C(C)NC3=C2C(=O)CC(c2cccs2)C3)cc1 (centres undefined)	2
COc1nccnc1NS(=O)(=O)c1ccc(NCc2cc(Cl)ccc2O)cc1	3.7*
Cc1ccc2c(c1)C(O)(CC(=O)c1ccc(C(C)C)cc1)C(=O)N2 (centres undefined)	0.2
CC(=O)COc1nc2c(c(-c3ccc(Cl)cc3)c1C#N)CCc1ccccc1-2	3.2*
COc1ccc(-c2cnc3cc(C)nn3c2N)cc1	0.23
CN(C(=O)c1cnc(Oc2ccc(Cl)cc2)cc1C(F)(F)F)c1ccc(Cl)c(Cl)c1	-1.5
Cc1ccc(N2C(=O)c3ccccc3C2C(=O)c2ccc(C)cc2O)cc1 (centres undefined)	12*
Oc1ccccc1CNc1nc2ccccc2n1CCN1CCOCC1	4.1*
COC(=O)c1cc2cc(CC(=O)c3ccc(O)cc3O)ccc2o1	0.97
CCCCOc1ccc(C2c3c(oc4ccccc4c3=O)C(=O)N2c2ccccn2)cc1 (centres undefined)	2.3
COC(=O)c1ccc(C2Oc3c(OC)cccc3C3CC(c4cccs4)=NN32)cc1 (centres undefined)	-1.6
Cn1[nH]c(=O)cc1C(=O)N/N=C/c1ccccc1	3.1*
CCOC(=O)c1c(NC(=O)Nc2ccc(C)cc2)sc2c1CCC(C)C2 (centres undefined)	0.58
Cc1nn(Cc2n[nH]c(=S)n2C)c(C)c1[N+](=O)[O-]	0.04
COc1ccc(C(=O)c2coc3ccc(O)cc23)cc1	5.4*
CC(C)(C)c1ccc(N2C(=O)c3cc(Cl)c(Cl)cc3C2=O)cc1	0.77
CCOc1cccc(=O)c2c(C)n(-c3ccc(C)cc3)c(C)c12	1.3
COc1ccc(OC)c(C2Nc3c(C)cccc3-c3cc(C)nn32)c1 (centres undefined)	-1.3
CCc1ccc(C(=O)/C=C/Sc2nc3ccc(C)cc3[nH]2)cc1	0.92
CC(C)(C)n1cnc2cc(NCc3ccco3)ccc21	2.6
NC(=O)CN1C(=O)/C(=C\c2ccc(OCc3ccccc3)cc2)N=C1c1ccccc1	1.8
O=C(CSc1nnc2sc3ccccc3n12)N1CCN(c2ccccc2)CC1	3.7*
SMILES	Dicer inh
CCc1ccc(C2CC(c3cccc(C)c3)n3nc(N)nc3N2)cc1 (centres undefined)	-0.17
O=C(Nc1ccc2[nH]ncc2c1)C1CCC1	-0.03
CCOC(=O)c1c(NC(=O)COc2ccccc2Br)sc2c1CCC2	0.53
CN(/N=C/c1ncc(C(F)(F)F)cc1Cl)C(=O)Nc1ccc(OC(F)(F)F)cc1	0.7
Cn1c(=O)c2c(ncn2CC(O)CN2CCCCC2)n(C)c1=O (centres undefined)	2.3
COC(=O)C1=C(C)NC2=C(C(=O)CC(c3ccc(OC)cc3)C2)C1c1ccc(OC)cc1OC (centres undefined)	-2.1
N#Cc1c(NC(=O)c2ccc(S(=O)(=O)N3CCCC3)cc2)sc2c1CCC2	0.55
CSc1sc(C(=O)O)c(-c2ccccc2Cl)c1C#N	-0.64

High-throughput results as filed in PubChem.
